In all, about 25,000 sequences were measured (“ln(normalized median fluorescence intensity)”: median about 7.1, highest 2% from about 10 on). The list comes from a sample in which the highest values are over-represented; it also holds similar and randomly drawn sequences.

The subject of the assay is PfSIP2 AP2 domain 1 (GST-tagged). The assay is described as follows: gcPBM binding intensity (ln(normalized median fluorescence intensity)); higher = stronger DNA binding. An outline of the steps: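 Binding of GST-tagged P. falciparum DNA-binding domains, expressed in E. coli and used at about 25 μg on average, was carried out for 1 h in 1× PBS containing 1% milk, 0.2 mg/ml BSA, 0.5% salmon testes DNA and 0.03% Triton X-100. The target was an Agilent 4 × 180k array of primer-extended double-stranded 36-bp intergenic genomic probes plus negative controls, read with Alexa488 anti-GST antibody at 488 nm. Binding intensity is the highest Masliner-normalised natural-log median intensity across replicate spots of either probe orientation.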
As to CATATAAAAAATATGGTGCAGTTTTTTTTTTTTTTT, the “gcPBM binding intensity (ln)” value was 10.4. In the case of TATGTTTTTACGTGTGTGCACTTTGTAGAGATAAGT, the “gcPBM binding intensity (ln)” value stood at 10.7. Under GATGTTTCTATTTTAGTGCATTTTAAATAAATAAAT stands 9.4; under “ATATATATATATCACCGTACTTATATAATAACATGA [XGTACX_site4398]”, 9.36; under TTTTTGTTCTATATGGTGCATGTTTATATTCGTATT, 10.3. In the case of “AAAATACGAATATAAACATGCACCATATAGAACAAA [TGCATGCA_site925]”, the “gcPBM binding intensity (ln)” value was 10.7. Under “TAATATATTTATAGAGCATGCAACGTAATATTATTA [TGCATGCA_site863]” stands 7.12; under “AAATATAAGAAAAAGGTGCTTTTTTTTTTTTTTTTT [GTGCAC_site9700]”, 8.42; under “AAACCCTATTCAATGCAATAATTTTATAATTTTTTT [TGCATGCA_negctrl_site434]”, 6.91. Regarding “TTTTTTTTTTTTTTTGTGCACAATATAATTTTTAAT [GTGCAC_site9747]”, the “gcPBM binding intensity (ln)” value came out at 8.64. The same measure for “AATATATCCTATTCGAACAAAAATACATGCACATAT [CACACA_negctrl_site1058]”: 9.28; for “AAAATGAAGAAGTGCACACATATATATATTTATATA [CACACA_site507]”: 10.7.

Take “TTAATTACACAAAAAAGTACTTGATATTGTTTATTA [XGTACX_site3449]”: the “gcPBM binding intensity (ln)” value amounted to 6.85.

In the case of “CATTTTATTCTATATGCATGTTAAAAAATGTGTTGA [TGCATGCA_site128]”, the “gcPBM binding intensity (ln)” value amounted to 7.12.

As for “TGTTATTAAAATATAGTGCATAATTAACCATTATAA [GTGCAC_site9594]”, the “gcPBM binding intensity (ln)” value was 8.63. The same measure for “AAAAATTAACAAAAGGTGCAAACAAATAGTGGTTTT [GTGCAC_site9998]”: 10.8. Regarding “TCCCTGATGTTATTTAATATACCATAAAAAAAAAAA [CACACA_negctrl_site1472]”, the “gcPBM binding intensity (ln)” value turned out to be 7.22. On to “GTTCTAAATATTATTGCATGTTGCACGTTTCTCTGT [TGCATGCA_site159]”, for which the “gcPBM binding intensity (ln)” value came out at 7.65. With “ATATATATATATAATAAACACACAAATAGATATAAC [CACACA_site9234]”, the “gcPBM binding intensity (ln)” value was determined as 9.02. Regarding “TTTTTTTTTTTTTTATGTACACATCTAAAAAAAAGG [XGTACX_site2067]”, the “gcPBM binding intensity (ln)” value turned out to be 7.43. With “CATATTTACATTAAGTGTACTTATGAATATATATAC [XGTACX_site7962]”, the “gcPBM binding intensity (ln)” value was determined as 7.03. TTTGGAATATTAATTGTGCACTTAAAAAGTTAATTA: the “gcPBM binding intensity (ln)” value is 10. Under “TTATAATATGGATACACACACATATATAAATATATA [CACACA_site5314]” stands 6.98; under “GATTGATTATATGTGTGTACTTATATGTTAAAAAAA [XGTACX_site4784]”, 7.29; under “TATTTTTTTACATATTGTACATAATATAAAACTTAC [XGTACX_site8273]”, 7.17. For the sequence “TATATATATAATGTTTGTACATATTAAATATATATG [XGTACX_site407]”, the “gcPBM binding intensity (ln)” value is 8.3. As to “ATTTTTTTTTTTTTTTTAAGACAAACTCTTAATTTA [CACACA_negctrl_site1389]”, the “gcPBM binding intensity (ln)” value was found to be 6.78.

In the case of “TATTGTATCCTTAATGCATGCACCAAATAAAAAAAG [TGCATGCA_site541]”, the “gcPBM binding intensity (ln)” value came to 11.1. For the sequence “ACAAATATGAGAAATTGTACATATAATAAAATAGTA [XGTACX_site2573]”, the “gcPBM binding intensity (ln)” value amounted to 6.93. Turning to “AATATATTTATGCTCATGCACTTTTTTTTTTTTTTT [GTGCAC_site9654]”, the “gcPBM binding intensity (ln)” value worked out at 8.89. Take “TATATAGAGAGATATGCACACTGTATGAATGCCCCC [CACACA_site5476]”: the “gcPBM binding intensity (ln)” value was determined as 9.53. TAAATATATATATAAGTGCATTATATATATATATAA: the “gcPBM binding intensity (ln)” value was determined as 8.97. “TTTTTCTAATTATGCACACATATCAAAATATTCAAT [CACACA_site2749]”: the “gcPBM binding intensity (ln)” value was 9.18. Regarding “TTACGAATTACATATTGTACATATGCACAATTTTAA [XGTACX_site6802]”, the “gcPBM binding intensity (ln)” value stood at 7.4. The same measure for “ATTAAGACACATTGCACACGTGCACCCATAGAAAAA [CACACA_site408]”: 12.2; for TTTTTTGTTATGCGGGTGCATATAATAATGTGATGA: 10.8. For the sequence “ATATATATAATAAACACACACATATACATAGATGTA [CACACA_site5841]”, the “gcPBM binding intensity (ln)” value stood at 7.49. The same measure for “TATATATATATATTCACACATAAATATATGCACCCA [CACACA_site4263]”: 11.6; for “CTTTGTAGTATATTAACACACAACTGTTTATAATAT [CACACA_site6038]”: 7.05.

With “AACCAAACAAATAAACGTACAAACATTACATATATT [XGTACX_site2265]”, the “gcPBM binding intensity (ln)” value is 7.05. With “ACATATTATATATGTGTGCACATATATATATATTTA [GTGCAC_site9591]”, the “gcPBM binding intensity (ln)” value was 8.7. Under “AAAATTAAAAAAATAAATACATTATATAATTAAAAA [CACACA_negctrl_site1426]” stands 6.77. For the sequence “CATTATGTCATAAATGCACACATATATATATACATA [CACACA_site8454]”, the “gcPBM binding intensity (ln)” value worked out at 7.38. Consider “ATTATTTGTAATATAACACACACAAAAAAAGACTCG [CACACA_site8487]”, for which the “gcPBM binding intensity (ln)” value is 7.1. In the case of “ATATAAAATCAACAAAAAAAAAAAATATATATATAT [XGTACX_negctrl_site251]”, the “gcPBM binding intensity (ln)” value is 9.03.

As for “TTGCATATTTCTAATTGTACATTATTTTATTTTATA [XGTACX_site8451]”, the “gcPBM binding intensity (ln)” value stood at 6.96.

For the sequence “TTTTTGTATCCTTTTAATATTAAATAAAAGGAATGT [CACACA_negctrl_site1468]”, the “gcPBM binding intensity (ln)” value is 7.02. Regarding “AATATCATTATATAAGTGCATTTTTTAAAAGATAAA [GTGCAC_site9479]”, the “gcPBM binding intensity (ln)” value amounted to 9.12. Consider “ACATTCAATCTACTGTGTACATATTAAACTTTGAAA [XGTACX_site2913]”, for which the “gcPBM binding intensity (ln)” value turned out to be 7.49. Under “CACCCACCCAGACACACACACACACCCCCACCCATA [CACACA_site367]” stands 7.6; under “TACTATAACCCACATACACACAAAAAAAAAAAAAAA [CACACA_site4454]”, 7.11; under “ATTAAAAATATAGTCACACATACACCCATATATATT [CACACA_site5394]”, 6.92. In the case of “TTAAATACTAAAAAGTGTACACATACATAAAAAATT [XGTACX_site6261]”, the “gcPBM binding intensity (ln)” value was determined as 7.32. As to “TTATAGCCTGTGAAGAGTACATTTTTATTTTTTATT [XGTACX_site4105]”, the “gcPBM binding intensity (ln)” value came to 6.85. With “GAAATTATGTAAAAAAGTACTAACATACATATATAT [XGTACX_site1794]”, the “gcPBM binding intensity (ln)” value amounted to 7.18. Take “TATTTATATTTATACACACACACAAAAAAAAAAAAA [CACACA_site6817]”: the “gcPBM binding intensity (ln)” value was determined as 7.22.

Take “GGACATTTTTATAAGGTGCACGGTTTTGATATTACT [GTGCAC_site9892]”: the “gcPBM binding intensity (ln)” value came to 11.1. For “ACACATGTATTTGGTGCATGTTGTTAAAAAAATATT [TGCATGCA_site795]”, the “gcPBM binding intensity (ln)” value is 10.8. Under “AAAACATTGTTGAACTGTTTTATTTATAAATATAAG [XGTACX_negctrl_site393]” stands 7.02; under TTTTTGTTATTTTTAGTGCACATTTAAGGGTGTATT, 10.4; under “TACATATAAATAATAACACACACCTAGGTACATGGA [CACACA_site838]”, 6.89.
